Measured values from PubChem BioAssay (NCATS).
Inconclusive results are not listed. Where a call stands in place of a potency, no number is given. A number with no mark means an inactive call. Calls of active or inactive are those of the source. The call rests on the fitted dose curve; in most records, active means well fitted curve in the direction sought with a large enough effect; inconclusive means small, poorly fitted or top-dose-only effect, or another doubt; inactive means no such curve, though single readings can be large; an effect the other way counts as inactive or inconclusive. Where a SMILES comes first, the peptide text is derived from it.

Tests used:
[1] = P-glycoprotein substrates identified in KB-3-1 adenocarcinoma cell line, qHTS therapeutic library screen (AID 1346986); further: nearly all actives have a fitted effect of over 60% in size
How it was run: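 Viability by CellTiter-Glo after 72 h compound exposure at 37 degree C, 5% CO2. Cytotoxic call: curve class -1.1 to -2.4, maximum response >50%, AC50 < 10 uM, compared across KB-3-1 and P-gp-overexpressing KB-8-5-11.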

[2] = Identifying Small Molecule Inhibitors of Pancreatic Cancer Stem Cells (SN12C, Spheroid) (AID 1259360); settings: Potency: SN12C spheroid viability; further: potency means the concentration at half of the fitted maximal effect
How it was run: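 Adherent (2D) versus sphere (3D) formats; spheres generated 14 d in SCM beforehand. Compound transferred by pin tool after 4 h, 48 h incubation, CellTiter-Glo endpoint.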

[3] = Identifying Small Molecule Inhibitors of Pancreatic Cancer Stem Cells (A278, Adherent) (AID 1259361);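 further: viability read after 48 h compound exposure; nearly all actives have a fitted effect of over 35% in size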
How it was run: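 Monolayer and spheroid cultures are compared. Spheroids form over 14 days in stem cell medium on hydrogel-coated low-attachment plates, then are exposed to compound for 48 h before CellTiter-Glo luminescence.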

[4] = Identifying Small Molecule Inhibitors of Pancreatic Cancer Stem Cells (Panc1, Adherent) (AID 1259362); settings: Potency: viability; further: potency means the concentration at half of the fitted maximal effect
How it was run: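 Viability is scored by CellTiter-Glo luminescence 48 h after dosing, expressed as percent activity against vehicle and no-cell references. Spheroid formats rely on cells cultured 14 days in stem cell media beforehand.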

[5] = P-glycoprotein substrates identified in KB-8-5-11 adenocarcinoma cell line, qHTS therapeutic library screen (AID 1346987); further: nearly all actives have a fitted effect of over 65% in size; further: potency means the concentration at half of the fitted maximal effect; on activity change, negative = cytotoxicity: series mostly up to about 44 µM
How it was run: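 Human cervical adenocarcinoma KB-8-5-11 cells, selected in colchicine to over-express P-gp and assayed without it, were exposed for 72 h to titrated compounds. An ATP-based luminescent viability signal gave AC50.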

[6] = Identifying Small Molecule Inhibitors of Pancreatic Cancer Stem Cells (Panc1, Spheroid) (AID 1259359);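 further: potency means the concentration at half of the fitted maximal effect; compound exposure lasted 48 h before reading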
How it was run: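 Luminescent ATP readout (CellTiter-Glo) quantifies surviving cells after a 48 h drug incubation. Normalization uses DMSO wells as no inhibition and media-only wells as full inhibition; bortezomib served as positive control.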

[7] = Identifying Small Molecule Inhibitors of Pancreatic Cancer Stem Cells (A2780, Spheroid) (AID 1259357); settings: Potency: A2780 spheroid viability;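 further: potency means the concentration at half of the fitted maximal effect; compound exposure lasted 48 h before the ATP luminescence read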
Description: Progenitor-like cancer cells, often referred to as cancer stem cells (CSC), are believed to be the drivers of therapeutic resistance and rapid recurrence. CSCs are postulated to reside in specific niches characterized by low oxygen tension, limited nutrient supply, and high redox load. Selectively targeting CSC, alone or in combination with cytotoxic agents, as a means to produce durable remissions is an appealing concept. Modeling these cells in in vitro setting is an important step in finding new therapies and/or targets. Multiple reports highlight that forcing cells in culture into 3-dimensionaly architectures (spheroids) re-establishes key progenitor-like transcriptional signatures. Pancreatic cancer is among the diseases with the most dismal outlook which is driven, largely, by recurance following front-line therapies. […] In hopes of deriving new insight into the targeting of these pancreatic CSCs we examined three established pancreatic cancer cell lines in cytotoxicity assays versus a collection of approved and investigational drugs. Importantly, we screened these lines as traditional monolayer (2D) and spheroid (3D) formats to gain an appreciation of agents with differential activity.
Multicellular tumor spheroids from Panc1, MiaPaCa-2, and the primary low-passage tissue culture line SB.06 were seeded in stem cell media (SCM) in nonadherent 6-well plates coated with hydrogel (Corning Life Sciences, Chelmsford, Mass) and pancreatic spheres generated for 14 days before screening. Cells were seeded into 1536-well solid-bottom white tissue culture treated Greiner Bio One Plates (789173-F) using a MultiDrop Combi (Thermofisher Scientific) dispenser and a small sterile cassette. One column was media alone to be used as a :"no cells" control. The plates were then covered with sterilized stainless steel gasketed lids from Kalypsys. After allowing cells to attach for 4 hours, 23 nL of test compound or control (negative control DMSO and positive control 9.2 uM Bortezomib-final) were added from a 1536-well polypropylene compound source plate to each well using a 1536 head pin tool from Kalypsys. Cells were then incubated for 48 hours at 37C, 95% relative humidity and 5% CO2. After 48 hours, plates were removed from the incubator and 3 uL of CellTiter-Glo (Promega) was added using an Aurora Flying Reagent Dispenser Bioraptor. Plates were incubated at room temperature for 10 minutes prior to reading the luminescence on the Viewlux (PerkinElmer). The relative luciferase units are used to calculate the percent activity using the activity of DMSO in the cells and no cells columns for normalization of no inhibition and full inhibition respectively.

**Q.** For CC(=O)O[C@@H]1[C@H]2[C@@H](OC(=O)c3ccccc3)[C@@H](C)C[C@]2(O)[C@H](OC(C)=O)[C@@]2(C)[C@@H]3CC(C)(C)C(=O)[C@]3(OC(C)=O)C[C@@]12C, which Potency [1] is on record?
**A.** inactive

**Q.** With CCOc1cc2ncc(C#N)c(Nc3ccc(OCc4ccccn4)c(Cl)c3)c2cc1NC(=O)/C=C/CN(C)C as the molecule, how does the Potency [2] read?
**A.** 4690 nM (active)

**Q.** And the IC50 (viability decrease) [3]?
**A.** 1180 nM (active)

**Q.** What about the Potency [4] of the same molecule?
**A.** 2640 nM (active)

**Q.** For CC(C)NC[C@H](O)COc1ccc(CCOCC2CC2)cc1, which Potency [1] is on record?
**A.** inactive

**Q.** Which results are given for COc1c2c(c(C)c3c1C(=O)OC3)O[C@@]1(C)C[C@@H](O)[C@]34O[C@](OC)(CC[C@]3(C)[C@H]1C2)OC4(C)C?
**A.** Potency [1]: inactive; Potency [5]: inactive

**Q.** Which Potency [6] does the source give for CN(NC(=O)CC(=O)NN(C)C(=S)c1ccccc1)C(=S)c1ccccc1 here?
**A.** 3.3 nM (active)

**Q.** What about the Potency [2] of the same molecule?
**A.** 743 nM (active)

**Q.** And the Potency [4]?
**A.** inactive

**Q.** And the Potency [5]?
**A.** 51.7 nM (active)

**Q.** For C/C=C(\C)C(=O)O[C@@H](C)[C@H]1CC[C@]2(O)C3CCC4C[C@@H](OC5CC(OC)C(OC6CC(OC)C(OC7CC(OC)C(OC8OC(C)C(OC9OC(CO)C(O)C(O)C9O)C(OC)C8O)C(C)O7)C(C)O6)C(C)O5)CC[C@]4(C)C3[C@H](O)[C@@H](O)[C@]12C (stereo not given in full), which outcome [1] is on record?
**A.** inactive [at 9.29 µM]

**Q.** For NC(=O)Nc1cc(-c2ccc(CN3CCOCC3)c(F)c2)sc1C(=O)N[C@H]1CCCNC1, which Potency [7] is on record?
**A.** 20900 nM (active)

**Q.** And the Potency [6]?
**A.** 9350 nM (active)

**Q.** And the Potency [2]?
**A.** 16600 nM (active)

**Q.** And the IC50 (viability decrease) [3]?
**A.** 526 nM (active)

**Q.** What about the Potency [4] of the same molecule?
**A.** 833 nM (active)

**Q.** With CC1=C(CC(=O)O)c2cc(F)ccc2C1=Cc1ccc(S(C)(=O)=O)cc1 as the molecule, how does the Potency [1] read?
**A.** inactive

**Q.** Which Potency [1] does the source give for CC1=CC(=O)CC(C)(C)C1CCC(C)OC1OC(COC(=O)c2cc(O)c(O)c(O)c2)C(O)C(O)C1O (stereo not given) here?
**A.** inactive

**Q.** Which Potency [1] does the source give for CC(=O)OC[C@]12[C@H](OC(C)=O)C(=O)[C@@H]3[C@@H](OC(C)=O)[C@@]14O[C@@]3(C)COC(=O)c1cccnc1[C@@H](C)[C@H](C)C(=O)O[C@@H]([C@H](OC(C)=O)[C@@H]2OC(C)=O)[C@]4(C)O here?
**A.** inactive

**Q.** What about the Potency [5] of the same molecule?
**A.** inactive

**Q.** What does the source list for CO/N=C(/C(=O)N[C@@H]1C(=O)N2C(C(=O)O)=C(CSC(=O)c3ccco3)CS[C@H]12)c1csc(N)n1?
**A.** Potency [1]: inactive; Potency [5]: inactive

**Q.** For CC(=O)O[C@@]1(C)C[C@@H](O)[C@]2(O)C=CO[C@@H](O[C@@H]3O[C@H](CO)[C@@H](O)[C@H](O)[C@H]3O)[C@@H]21, which Potency [1] is on record?
**A.** inactive

**Q.** With CC(/C=C/C1(O)C2(C)COC1(C)CC(=O)C2)O[C@@H]1O[C@H](CO)[C@@H](O)[C@H](O)[C@H]1O (stereo not given in full) as the molecule, how does the Potency [1] read?
**A.** inactive

**Q.** With C[C@@H]1C[C@H](O)/C=C/[C@H](O)[C@@H](O)CC(=O)O1 as the molecule, how does the Potency [1] read?
**A.** inactive

**Q.** What about the Potency [5] of the same molecule?
**A.** inactive

**Q.** With CCN(c1cc(C#CCN2CCOCC2)cc(C(=O)NCc2c(C)cc(C)[nH]c2=O)c1C)C1CCC(N(C)CCOC)CC1 (stereo not given) as the molecule, how does the Potency [1] read?
**A.** inactive

**Q.** And the Potency [5]?
**A.** inactive

**Q.** Which results are given for CCC(C)(O)C(O)C(=O)OCc1ccc(O[C@@H]2O[C@H](CO)[C@@H](O)[C@H](O)[C@H]2O)cc1 (stereo not given in full)?
**A.** Potency [1]: inactive; Potency [5]: inactive

**Q.** With CC1NC(=O)CNC(=O)C(C(C)C)NC(=O)C2CCCN2C(=O)C(C(C)C)NC(=O)C(Cc2c[nH]c3ccccc23)NC1=O (stereo not given) (cyclo(GAWVPV); configuration not given here) as the molecule, how does the Potency [1] read?
**A.** inactive

**Q.** What about the Potency [5] of the same molecule?
**A.** inactive

**Q.** For Cc1cc(N2CCCCC2)nc2ccccc12, which Potency [1] is on record?
**A.** inactive

**Q.** What about the Potency [5] of the same molecule?
**A.** inactive

**Q.** What does the source list for COC1C2=C(COC2=O)C2(C)CCCC(C)(CO)C2C1OC(=O)c1ccccc1 (stereo not given)?
**A.** Potency [1]: inactive; Potency [5]: inactive

**Q.** Which results are given for CNC(=O)O[C@H]1COc2ccc(N3CCN(C4COC4)CC3)cc2[C@@H]1NC(=O)c1ccc(F)cc1?
**A.** Potency [1]: inactive; Potency [5]: inactive

**Q.** What does the source list for COC1CC(OC2CCC3(C)C(=CCC4C3CCC3(C)C(C(C)O)CCC43O)C2)OC(C)C1OC1OC(C)C(OC2OC(COC3OC(COC4OC(CO)C(O)C(O)C4O)C(O)C(O)C3O)C(O)C(O)C2O)C(OC)C1O (stereo not given)?
**A.** outcome [1]: inactive [at 9.29 µM]; activity change, negative = cytotoxicity [5]: 4.62% [at 9.29 µM]

**Q.** Which Potency [1] does the source give for C/C(=C\CCC(C)(O)c1ccc(C)cc1)C(=O)O (stereo not given) here?
**A.** inactive

**Q.** What about the Potency [5] of the same molecule?
**A.** inactive

**Q.** Which Potency [1] does the source give for CCn1cc(C2=NOC(C(=O)Nc3c(C)n(C)n(-c4ccccc4)c3=O)C2)c(C)n1 (stereo not given) here?
**A.** inactive

**Q.** What about the Potency [5] of the same molecule?
**A.** inactive

**Q.** Which Potency [1] does the source give for C=C(C(=O)OC)C1CCC2(C)C(O[C@@H]3O[C@H](CO)[C@@H](O)[C@H](O)[C@H]3O)CC(=O)C(C)C2C1O (stereo not given in full) here?
**A.** inactive

**Q.** What about the Potency [5] of the same molecule?
**A.** inactive

**Q.** Which Potency [1] does the source give for O=C(CCO[C@@H]1O[C@H](CO)[C@@H](O)[C@H](O)[C@H]1O)c1ccc(O)cc1 here?
**A.** inactive

**Q.** And the Potency [5]?
**A.** inactive

**Q.** With CCC(C)/C=C(C)/C=C/C1=CC2=C(Cl)C(=O)C(C)(OC(C)=O)C(=O)C2=CN1C1CCCCN(C(CCC(N)=O)C(=O)O)C1=O (stereo not given) as the molecule, how does the Potency [1] read?
**A.** inactive

**Q.** What about the Potency [5] of the same molecule?
**A.** inactive

**Q.** Which results are given for C/C=C(\C)C(=O)O[C@H]1[C@H](O)[C@]2(COC(C)=O)[C@H](O)C[C@]3(C)C(=CCC4[C@@]5(C)CC[C@H](O[C@@H]6O[C@H](C(=O)O)[C@@H](O[C@@H]7O[C@H](CO)[C@@H](O)[C@H](O)[C@H]7O)[C@H](O)[C@H]6O[C@@H]6O[C@H](CO)[C@@H](O)[C@H](O)[C@H]6O)[C@](C)(CO)C5CC[C@]43C)[C@@H]2CC1(C)C (stereo not given in full)?
**A.** outcome [1]: inactive [at 9.29 µM]; activity change, negative = cytotoxicity [5]: 3.98% [at 9.29 µM]

**Q.** With CC1(C)C(=O)N2c3ccccc3[C@]3(CC(n4cnc5ccccc5c4=O)C(=O)O3)[C@H]2N1O (stereo not given in full) as the molecule, how does the Potency [1] read?
**A.** inactive

**Q.** And the Potency [5]?
**A.** inactive
